Inconclusive results are not listed. Calls of active or inactive are those of the source. Calls follow the shape of the dose curve; as a rule, active = well fitted inhibition curve with a large enough effect; inconclusive = small, poorly fitted or top-dose-only effect; inactive = flat fitted curve, though single readings scatter.
Target: Galactokinase (Homo sapiens) (UniProt P51570)
Assay: Confirmation Assay for Inhibitors of Human Galactokinase (GALK): SAR round 2
Details: Recombinant GALK, Kinase-Glo ATP depletion luminescence; series mostly up to 57.5 µM
Text: NIH Molecular Libraries Probe Production Centers Network [MLPCN] NIH Chemical Genomics Center [NCGC] MLPCN Grant: R03 MH085689-01 Assay Submitter (PI): Kent Lai (University of Utah School of Medicine, 50 N Mario Capecchi Drive, Salt Lake City, UT 84132) NCGC Assay Overview Inherited deficiency of galactose-1-phosphate uridyltransferase (GALT) can result in a potentially lethal disorder called Classic Galactosemia (OMIM 230400). Several lines of evidence indicate that an elevated level of galactose-1-phosphate (gal-1-p), the product of galactokinase (GALK), is a major, if not sole, pathogenic mechanism in patients with classic galactosemia. Therefore, finding inhibitors of GALK is a potential novel therapy for this inherent metabolic disease and is the long term goal of this project. Active compounds observed in the qHTS GALK assay (AID: 1868) were cherry picked and re-screened for validation. […]
NCGC Assay Protocol Summary: Three uL/well of ATP-buffer solution (35 uM ATP, 20mM HEPES pH8.0, 5 mM MgCl2, 60 mM NaCl, 1 mM DTT, 0.01% BSA final concentration) was dispensed into 1536-well, assay plates (Greiner, solid white medium-binding plates) with Aurora Discovery BioRAPTR Flying Reagent Dispenser (FRD; Beckton-Dickenson). […] Luminescence was detected with the ViewLux plate reader (Perkin Elmer, Waltham, MA) after 2 min incubation using a 1 sec exposure time and 2x binning.

Galactokinase (Homo sapiens), sequence (P51570 whole entry, looked up): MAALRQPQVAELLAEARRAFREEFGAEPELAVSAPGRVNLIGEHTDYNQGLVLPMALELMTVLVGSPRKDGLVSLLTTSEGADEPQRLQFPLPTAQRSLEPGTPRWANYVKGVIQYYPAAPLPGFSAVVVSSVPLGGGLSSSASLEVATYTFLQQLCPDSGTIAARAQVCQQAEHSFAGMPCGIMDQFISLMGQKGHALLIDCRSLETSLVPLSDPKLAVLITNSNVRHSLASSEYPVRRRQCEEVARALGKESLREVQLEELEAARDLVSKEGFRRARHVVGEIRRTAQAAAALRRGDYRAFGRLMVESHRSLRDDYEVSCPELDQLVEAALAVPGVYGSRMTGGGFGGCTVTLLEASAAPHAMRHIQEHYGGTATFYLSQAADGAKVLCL

CC(=O)OCOCC(=O)OCO[P+](=O)C(OCOC(C)=O)c1cc([N+](=O)[O-])ccc1Oc1ccc(Br)cc1 (stereo unspecified)
outcome: inactive
